Several values for one entry are separate records, joined by “and”; a condition that tells them apart may be missing. Equal entries are not always repeated. Activity calls are given as the source filed them. Unless noted, how the calls were made is not given here.
Experiments:
[1] = compounds altering circadian rhythm period length – cell-based, LOPAC library, luminescence reporter (AID 2774); conditions: circadian reporter cells, at 7 µM, actives lie on both sides;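 further: values are relative to mean of DMSO wells on each plate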
[2] = P. berghei load reduction in hepatocytes – cell-based, HepG2, luciferase luminescence, HepG2 viability, primary screen (AID 624349; in the data active means parasite load remaining mostly below about 12%, no sharp cut-off; inactive means mostly above about 10%;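 further: 100% = mean of DMSO negative control wells on the same plate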); conditions: P. berghei liver stage in HepG2, luciferase luminescence, concentration not given here; parasite load remaining: stronger effect = lower value; viability: measured here: HepG2 viability without parasites
[3] = tested on: Hepatitis C virus NS3 helicase; test: blockers of NS3h binding to ssDNA – biochemical, fluorescence polarization, LOPAC1280 library, primary screen (AID 687035; in the data active means inhibition above about 37%); conditions: Purified HCV NS3 helicase, Cy5-dT15 ssDNA binding fluorescence polarization; stronger effect = higher value; concentration not given here
[4] = compounds altering Cy5-DNA-NS3h complex signal – biochemical, LOPAC1280, artefact control for HCV NS3 helicase inhibitor project (AID 687037); conditions: Cy5-DNA-NS3h complex fluorescence interference counterscreen
[5] = tested on: Aerobactin synthetase IucA (Klebsiella pneumoniae); test: inhibition of K. pneumoniae IucA enzyme – biochemical, Tocris library, absorbance (AID 1345561); conditions: purified IucA enzyme assay, absorbance (OD) read-out; stronger effect = lower value;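 tested at 8 µM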;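 further: 100% = enzyme without compound and 0% = no enzyme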
[6] = viability loss with induced miR-34 in A549 – imaging, A549 dox-inducible miR-34, nuclei and caspase counts, primary screen (AID 1347080;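 active means compounds whose cell count with miR-34 switched on is under 0.7 times the count with it off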); conditions: A549 miR-34 inducible, Hoechst nuclei count, 48 h
[7] = blockers of cellular phospholipid synthesis – cell-based, LOPAC library, screen 4, primary screen (AID 1347384); conditions: animal cells, phospholipid biosynthesis inhibition screen; at 10 µM
[8] = MELAS cybrid and Rieske KO viability enhancers – cell-based, MELAS cybrids, Rieske KO mouse fibroblasts, CellTiter-Glo, primary screen (AID 1508586;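 active means mean z-score across replicates of 1.96 or higher in either the MELAS or the Rieske mutant cell line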;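 further: z relative to plate mean and SD of compound and empty wells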); conditions: low glucose
[9] = galactose survival enhancers in mitochondrial complex I cybrids – cell-based, galactose medium, ATP luminescence, primary screen (AID 1645843;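 active means z-score of at least 1.8 in each of two replicates, scored against plate mean and spread of sample wells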;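 further: positive z means more ATP and so rescue of galactose-driven cybrid death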); conditions: complex I mutant cybrid cells, 72 h, stronger effect = higher value
[10] = compounds altering viability of human ES cells (AID 493140); conditions: human embryonic stem cell survival screen; stronger effect = higher value;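 further: cells exposed to compounds for four days before counting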
[11] = chitosan synthesis blockers in C. neoformans – flow cytometry, Cibacron Brilliant Red staining (AID 1347148); conditions: Cryptococcus neoformans chitosan, stronger effect = lower value; at 10 µM unless noted;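 further: compound exposure lasted three days at 37 degrees C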
[12] = stronger effect = lower value, cell number ratio, induced over uninduced
[13] = measured here: relative caspase fold change +Dox/-Dox
[14] = measured here: total cells with miR-34 induction, stronger effect = lower value
[15] = measured here: total cells without miR-34 induction
[16] = MELAS cybrid survival, CellTiter-Glo 48 h, stronger effect = higher value
[17] = Rieske KO mouse fibroblast survival, CellTiter-Glo 72 h

Question: Which period change [1] does the source give for CN(C(=O)CCCOc1ccc2[nH]c(=O)ccc2c1)C1CCCCC1 here?
Answer: -0.015 h (inactive)

Question: And the parasite load remaining [2]?
Answer: 30.5% (inactive)

Question: What about the viability [2] of the same compound?
Answer: 71.5%

Question: And the inhibition [3]?
Answer: -1% (inactive)

Question: And the fluorescence ratio (interference) [4]?
Answer: 1 (inactive)

Question: And the remaining activity [5]?
Answer: 117% (inactive)

Question: What about the fold change [6, 12] of the same compound?
Answer: 1.04 (inactive) and 0.982 (inactive) and 0.9 (inactive)

Question: What about the fold change [6, 13] of the same compound?
Answer: 2.05 and 0.725 and 1.16

Question: What about the cell count [6, 14] of the same compound?
Answer: 8910 and 7180 and 9490

Question: And the cell count [6, 15]?
Answer: 8530 and 7310 and 10500

Question: What about the outcome [7] of the same compound?
Answer: inactive

Question: And the z-score [8, 16]?
Answer: 0.542 (inactive)

Question: What about the z-score [8, 17] of the same compound?
Answer: -0.471

Question: What about the z-score [9] of the same compound?
Answer: -0.385 (inactive) and 0.22 (inactive) and -0.02 (inactive)

Question: With NC(=O)CNCCC(c1ccccc1)c1ccccc1 as the compound, how does the period change [1] read?
Answer: -0.275 h (inactive)

Question: And the inhibition [3]?
Answer: 0% (inactive)

Question: What about the fluorescence ratio (interference) [4] of the same compound?
Answer: 1.1 (inactive)

Question: And the remaining activity [5]?
Answer: 72.6% (inactive)

Question: What about the fold change [6, 12] of the same compound?
Answer: 0.993 (inactive) and 0.866 (inactive)

Question: And the fold change [6, 13]?
Answer: 1.46 and 1.33

Question: What about the cell count [6, 14] of the same compound?
Answer: 9880 and 8250

Question: And the cell count [6, 15]?
Answer: 9950 and 9520

Question: And the outcome [7]?
Answer: inactive

Question: What about the z-score [9] of the same compound?
Answer: -0.185 (inactive) and 0.085 (inactive)

Question: What does the source list for O=C1Cc2c([nH]c3ccc(Br)cc23)-c2ccccc2N1?
Answer: period change [1]: -0.835 h (active); parasite load remaining [2]: 33% (inactive); viability [2]: 64.2%; inhibition [3]: 1% (inactive); fluorescence ratio (interference) [4]: 1 (inactive); remaining activity [5]: 115% (inactive); fold change [6, 12]: 1.11 (inactive) and 0.922 (inactive) and 1.05 (inactive); fold change [6, 13]: 0.981 and 0.403 and 0.535; cell count [6, 14]: 4020 and 4080 and 1060; cell count [6, 15]: 3640 and 4430 and 1010; outcome [7]: inactive; z-score [9]: -0.785 (inactive) and -0.43 (inactive)

Question: For CC(C)NC[C@H](O)COc1ccc(CC(N)=O)cc1, which period change [1] is on record?
Answer: -0.06 h (inactive)

Question: And the parasite load remaining [2]?
Answer: 111% (inactive)

Question: And the viability [2]?
Answer: 102%

Question: What about the inhibition [3] of the same compound?
Answer: -2% (inactive)

Question: And the fluorescence ratio (interference) [4]?
Answer: 1 (inactive)

Question: And the remaining activity [5]?
Answer: 87% (inactive)

Question: What about the fold change [6, 12] of the same compound?
Answer: 1.04 (inactive) and 0.889 (inactive) and 0.97 (inactive)

Question: What about the fold change [6, 13] of the same compound?
Answer: 1.51 and 1.14 and 0.697

Question: What about the cell count [6, 14] of the same compound?
Answer: 7050 and 9340 and 9400

Question: And the cell count [6, 15]?
Answer: 6770 and 10500 and 9690

Question: And the outcome [7]?
Answer: inactive

Question: And the z-score [8, 16]?
Answer: -0.419 (inactive)

Question: And the z-score [8, 17]?
Answer: -1.01

Question: And the z-score [9]?
Answer: 0.305 (inactive) and -0.32 (inactive)

Question: For Fc1cccc(/C=N/N=C/c2cccc(F)c2)c1, which remaining activity [5] is on record?
Answer: 113% (inactive)

Question: And the fold change [6, 12]?
Answer: 1.08 (inactive) and 0.921 (inactive)

Question: And the fold change [6, 13]?
Answer: 1.02 and 0.755

Question: What about the cell count [6, 14] of the same compound?
Answer: 11300 and 8600

Question: What about the cell count [6, 15] of the same compound?
Answer: 10400 and 9330

Question: What about the outcome [7] of the same compound?
Answer: inactive

Question: What about the z-score [9] of the same compound?
Answer: 0.64 (inactive) and 0.415 (inactive)

Question: Which survival [10] does the source give for Cc1ccc(-c2nn(C(C)(C)C)c3ncnc(N)c23)cc1 here?
Answer: 82.2 (inactive)

Question: What about the remaining activity [5] of the same compound?
Answer: 109% (inactive)

Question: And the fold change [6, 12]?
Answer: 1.15 (inactive) and 0.969 (inactive) and 1.02 (inactive)

Question: What about the fold change [6, 13] of the same compound?
Answer: 0.8 and 0.845 and 0.764

Question: What about the cell count [6, 14] of the same compound?
Answer: 850 and 2400 and 3230

Question: And the cell count [6, 15]?
Answer: 738 and 2480 and 3170

Question: What about the fold fluorescence [11] of the same compound?
Answer: 12.9 [at 177.7 µM] (inactive)

Question: And the z-score [8, 16]?
Answer: 0.565 (inactive)

Question: And the z-score [8, 17]?
Answer: -0.238

Question: And the z-score [9]?
Answer: 0.19 (inactive)

Question: Which survival [10] does the source give for CC(C)(C)n1nc(-c2ccc(Cl)cc2)c2c(N)ncnc21 here?
Answer: 53.1 (inactive)

Question: What about the remaining activity [5] of the same compound?
Answer: 92.2% (inactive)

Question: What about the fold change [6, 12] of the same compound?
Answer: 1.17 (inactive) and 0.851 (inactive) and 0.882 (inactive)

Question: And the fold change [6, 13]?
Answer: 0.727 and 0.97 and 0.665

Question: And the cell count [6, 14]?
Answer: 797 and 2420 and 4980

Question: And the cell count [6, 15]?
Answer: 682 and 2850 and 5640

Question: What about the fold fluorescence [11] of the same compound?
Answer: 4.87 [at 165.7 µM] (inactive)

Question: What about the z-score [8, 16] of the same compound?
Answer: 0.749 (inactive)

Question: What about the z-score [8, 17] of the same compound?
Answer: -0.167

Question: And the z-score [9]?
Answer: 1.28 (inactive)
